Rango complex inh – inhibitors of Rango-importin beta complex formation; actives 0.031% (n = 340,000); Q14974; Potency, µM (series often up to 92.2 µM), for inactives: at the top dose inhibition of complex formation; Rango CFP/YFP FRET sensor + importin beta, 45 min; AID 540263; calls by dose curve;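 also: 0% = DMSO wells and 100% = buffer wells lacking importin beta; nearly all actives have a fitted effect of over 15% in size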
Target sequence (Q14974 whole entry, looked up): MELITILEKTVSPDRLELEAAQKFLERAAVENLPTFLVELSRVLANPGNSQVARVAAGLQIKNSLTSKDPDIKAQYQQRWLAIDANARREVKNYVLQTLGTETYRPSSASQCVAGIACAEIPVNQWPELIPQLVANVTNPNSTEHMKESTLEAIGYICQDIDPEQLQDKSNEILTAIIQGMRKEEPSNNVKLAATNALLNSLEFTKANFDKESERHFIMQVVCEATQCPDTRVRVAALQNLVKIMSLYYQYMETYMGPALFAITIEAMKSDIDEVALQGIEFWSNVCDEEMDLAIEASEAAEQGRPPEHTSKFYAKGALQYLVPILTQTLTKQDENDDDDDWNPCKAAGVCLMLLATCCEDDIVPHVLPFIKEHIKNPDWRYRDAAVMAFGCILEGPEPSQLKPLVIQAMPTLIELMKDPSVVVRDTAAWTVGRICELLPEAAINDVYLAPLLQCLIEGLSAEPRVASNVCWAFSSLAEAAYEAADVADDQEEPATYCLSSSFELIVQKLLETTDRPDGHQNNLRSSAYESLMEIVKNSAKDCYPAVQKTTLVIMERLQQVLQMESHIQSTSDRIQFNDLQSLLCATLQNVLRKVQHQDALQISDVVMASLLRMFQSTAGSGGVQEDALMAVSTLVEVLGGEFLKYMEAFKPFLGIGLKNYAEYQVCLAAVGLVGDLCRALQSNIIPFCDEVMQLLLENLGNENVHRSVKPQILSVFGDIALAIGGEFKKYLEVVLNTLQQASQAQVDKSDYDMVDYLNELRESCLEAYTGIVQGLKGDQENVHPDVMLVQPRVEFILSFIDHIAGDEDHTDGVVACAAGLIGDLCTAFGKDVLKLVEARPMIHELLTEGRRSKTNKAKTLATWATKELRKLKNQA
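FRET biosensor Rango (snurportin 1 IBB between N-terminal EYFP and C-terminal Cerulean), 50 nM in PBS/1 mM DTT/0.02% Tween-20/0.1% BSA, preincubated 5 min RT with compound; 0.125 microM importin beta added, 45 min RT, CFP/YFP FRET ratio read.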
Rango dissoc inh – inhibitors of RanGTP-induced Rango-importin beta complex dissociation. Potency, µM (doses to about 46.1 µM), for the others: at the top dose activity change, negative = inhibition. O95149+P62826. AID 540253. Biochemical FRET Rango-importin beta, RanGTP-induced dissociation. actives 0.071% (n = 340,000); calls by dose curve; also: % of control where 0% means no effect; nearly all actives have a fitted effect of over 45% in size
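Compounds sat 5 min at room temperature with 0.1 uM Rango biosensor plus 0.25 uM importin beta, then FRET pre-read. RanGTP-RCC1 (0.6 uM Ran, 2mM GTP, 0.2 uM RCC1) added for 45 min, and the CFP/YFP post-read measured blocked complex dissociation.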
Nrf2 block – Nrf2 pathway inhibition; actives 2.1% (n = 360,000); Potency, µM (series often up to 46 µM), for inactives: top-dose activity change, negative = inhibition, hits mostly inhibitors; A549 ARE-Fluc reporter, luciferase luminescence, 18-24 h; AID 504444; also: % is scaled to controls: 0 for no effect and ±100 for the full control effect; nearly all actives have a fitted effect of over 60% in size
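In this cell-based qHTS, ARE-driven firefly luciferase in A549 cells reports Nrf2 activity; the luminescent signal after BugLite lysis is the measured value, with a prior CellTiter-Fluor read for cell health.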
A549 tox – counter-screen for Nrf2 inhibitors: cytotoxicity in A549 cells | AID 504648 | Potency, µM (doses to about 46 µM), for the others: at the top dose activity change, negative = cytotoxicity, most hits filed as inhibitors | actives 0.16% (n = 390,000) | A549 ARE-Fluc cells, CellTiter-Fluor viability, 18-24 h; also: % is scaled to controls: 0 for no effect and ±100 for the full control effect
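A549 ARE_Fluc cells in 5% FBS OPTI-MEM were exposed to compounds in concentration-response for 18-24 h at 37 deg C. Viability was read by CellTiter-Fluor fluorescence (Ex 405/Em 525) after 30 min, before the luciferase read.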
Nrf2 ARE act – activators of Nrf2 (ARE) signaling. Potency, µM (top dose mostly 46.1 µM), inactives show top-dose activation, hits mostly activators. actives 0.31% (n = 410,000). AREc32 ARE-luciferase reporter (MCF7-derived line), luminescence, 24 h. AID 624171; also: % of control where 0% means no effect; nearly all actives have a fitted effect of over 65% in size
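AREc32 cells carrying an ARE-driven firefly luciferase reporter were seeded at 1000 cells/well in OPTI-MEM with 5% FBS, then exposed to compound for 24 hr at 37 deg C. Luminescence was read with Steady-Glo after 30 min at RT.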
An asterisk follows results filed as active; [ ] = another dose, or the depositor's remark. A selection: hits, their analogues and other compounds. The true share with any hit is near 2.3%. Unless noted, calls follow the shape of the dose curve; as a rule, active = well fitted curve in the direction sought with a large enough effect; inconclusive = small, poorly fitted or top-dose-only effect, or another doubt; inactive = no such curve, though single readings can be large; an effect the other way counts as inactive or inconclusive. Potency is read from the fitted curve at half-maximal effect.

How did CCOC(=O)c1ccc(N2C(=O)c3n[nH]c(-c4cccs4)c3C2c2ccc(CC)cc2)cc1 (centres undefined) do in these assays?
Nrf2 block: 16µM*; A549 tox: inconclusive; Nrf2 ARE act: -4%

How did Cc1c(-c2ccccc2)nc2c(Cl)cccc2c1C(=O)OCC(=O)c1ccc(F)cc1 do in these assays?
Nrf2 block: -9%; A549 tox: 0%; Nrf2 ARE act: 6%

What do the screens show for `COc1ccc(CC(=O)Nc2nc(-c3ccc(F)c(F)c3)cs2)cc1`?
Rango complex inh: 0%; Rango dissoc inh: 7%; Nrf2 block: inconclusive; A549 tox: -3%; Nrf2 ARE act: 4%

What do the screens show for `COc1ccc(NC(=O)CSc2ccc3nc(-c4ccccc4)cn3n2)c(OC)c1`?
A549 tox: -16%; Nrf2 ARE act: -5%

What do the screens show for `Cc1ccc(NC(=O)CN2C(=O)C(c3ccc(F)cc3)=NC23CCCCC3)c(C)c1`?
Nrf2 block: -27%; A549 tox: -10%; Nrf2 ARE act: 5%

Results for Cc1ccc(C(=O)Nc2ccccc2C(=O)OCc2cc(=O)n3nc(C4CC4)sc3n2)cc1 ?
A549 tox: 0%; Nrf2 ARE act: 0%

How did Cc1cc(NC(=O)CS(=O)(=O)c2cn(Cc3ccccc3Cl)c3ccccc23)no1 do in these assays?
Rango complex inh: 3%; Rango dissoc inh: 0%; Nrf2 block: 26µM*; A549 tox: -17%[1.84 µM]; Nrf2 ARE act: -1%

How did c1ccc2c(N3CCCCC3)nc(N3CCCC3)nc2c1 do in these assays?
Rango complex inh: 1%; Rango dissoc inh: 1%; Nrf2 block: -24%; A549 tox: -15%; Nrf2 ARE act: 0%

How did O=C(c1cccc(C(F)(F)F)c1)N1CCN(CCc2ccccc2)CC1 do in these assays?
Rango complex inh: -1%; Rango dissoc inh: 2%; Nrf2 block: 2%; A549 tox: 2%; Nrf2 ARE act: 0%

What do the screens show for `COC(=O)c1c(NC(=O)c2ccco2)sc2c1CCC2`?
Rango complex inh: inconclusive; Rango dissoc inh: -8%; Nrf2 block: inconclusive; A549 tox: 15%; Nrf2 ARE act: inconclusive

Results for Nc1nc(-c2ccccn2)nc(N)c1Cc1ccc(Cl)cc1Cl ?
Rango complex inh: -1%; Rango dissoc inh: -9%; Nrf2 block: 6.5µM*; A549 tox: inconclusive; Nrf2 ARE act: 7%

Results for O=C(O)c1ccc(Nc2nc(-c3ccccc3)nc3ccccc23)cc1 ?
Rango complex inh: -1%; Rango dissoc inh: 21%; Nrf2 block: inconclusive; A549 tox: -5%; Nrf2 ARE act: 5%

How did CS(=O)(=O)c1nc(S(=O)(=O)c2ccc(Cl)cc2)c(N2CCOCC2)s1 do in these assays?
Rango complex inh: inconclusive; Rango dissoc inh: 18%; Nrf2 block: inconclusive; A549 tox: -3%; Nrf2 ARE act: 6.3µM*

How did O=C1c2ccccc2C(=O)N1c1cccc2ncccc12 do in these assays?
Nrf2 block: -7%; A549 tox: -1%

What do the screens show for `CC(C)c1ccc(N2C(=NC(=O)C3CC3)SC3CS(=O)(=O)CC32)cc1` (centres undefined)?
Rango complex inh: -2%; Rango dissoc inh: -7%; Nrf2 block: -7%; A549 tox: 0%; Nrf2 ARE act: 0%

Results for COc1ccccc1NS(=O)(=O)c1ccc(NC(=O)c2ccccn2)cc1 ?
Rango complex inh: 5%; Rango dissoc inh: 4%; Nrf2 block: 21µM*; A549 tox: -13%; Nrf2 ARE act: 2%

What do the screens show for `COc1ccc(C(=O)/C=C2\Sc3ccccc3N2C)cc1`?
Rango complex inh: inconclusive; Rango dissoc inh: inconclusive; Nrf2 block: inconclusive; A549 tox: -12%; Nrf2 ARE act: 4%

Results for CCN(CC)C(=O)CSc1nc(-c2cccs2)cc(-c2cccs2)c1C#N ?
Rango complex inh: inconclusive; Rango dissoc inh: 15%; Nrf2 block: 18µM*; A549 tox: -20%; Nrf2 ARE act: 0%

What do the screens show for `Cc1ccc(N2CCN(C(=O)CCS(=O)(=O)c3cc4c(cc3Cl)NC(=O)CO4)CC2)c(C)c1`?
Nrf2 block: 26µM*; A549 tox: -16%; Nrf2 ARE act: 0%

How did Cc1ccccc1C(=O)Nc1cccc(C(=O)OCc2cc(=O)n3nc(C4CC4)sc3n2)c1 do in these assays?
A549 tox: 0%; Nrf2 ARE act: 4%

Bioassay records: PubChem BioAssay, National Center for Advancing Translational Sciences (NCATS)
